These results are taken from the supplement of paper PMC12350171.

Structures are written as SMILES. Counter-ions that a name gives are not always drawn.

One experiment has as its system Salmonella enterica typhimurium. As to the kind of experiment: growth AUC normalised to DMSO control (fraction of control); higher = less growth inhibition, active = hit call of the paper. As to conditions: 20 µM;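 active = AUC significantly below DMSO controls by Student t-fit with adjusted P under 0.01; inactive = not significantly reduced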. In short, it runs like this: (§1)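 Pathogens were passaged twice under anaerobic conditions, then inoculated into pre-reduced mGAM plates at a starting OD578 of 0.01, with compound at 20 μM and 1% DMSO, and sealed with breathable membranes. For Haemophilus parainfluenzae, the medium was supplemented with hemin and NAD. OD578 was read every hour for 24 h in three biological replicates. Growth-curve AUC was calculated by the trapezoidal rule up to the exponential-to-stationary transition and normalised to DMSO controls on the same plate.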
Turning to `CN1CCCCC1CCN1c2ccccc2Sc2ccc([S+](C)[O-])cc21` (stereo not given) [Mesoridazine besylate], the “growth AUC normalised to DMSO control” value was 0.993 (inactive).

On to `CC(C)NCC(O)c1ccc(O)c(O)c1` (single isomer, unassigned; (-)) [(-) Isoproterenol hydrochloride], for which the “growth AUC normalised to DMSO control” value was 1.01 (inactive). The same measure, in the same setting: then `CO/N=C(\C(=O)N[C@@H]1C(=O)N2C(C(=O)O)=C(C[N+]3(C)CCCC3)CS[C@H]12)c1csc(N)n1` [Cefepime hydrochloride], with 0.00376 (active); and `N=C(N)N1CCc2ccccc2C1` [Debrisoquin sulfate], with 0.995 (inactive); and `CC(=O)O[C@]1(C(C)=O)CC[C@H]2[C@@H]3C=C(C)C4=CC(=O)CC[C@]4(C)[C@H]3CC[C@@]21C` [Megestrol acetate], with 1.02 (inactive). On the same count and under the same terms, the figure for `N=C(N=C(N)N)N1CCOCC1` [Moroxidine hydrochloride] is 0.999 (inactive); for `c1ccc2[nH]c(-c3cscn3)nc2c1` [Tiabendazole] it is 0.97 (inactive).

Consider `CN(C)[C@@H]1C(=O)C(C(N)=O)=C(O)[C@@]2(O)C(=O)C3=C(O)c4c(O)ccc(Cl)c4[C@@H](O)[C@H]3C[C@@H]12` [Demeclocycline hydrochloride], for which the “growth AUC normalised to DMSO control” value is 0.00255 (active). As for `COc1c2occc2c(OC)c2c(=O)cc(C)oc12` [Khellin], the “growth AUC normalised to DMSO control” value is 1 (inactive). With `CN1CCN(C(c2ccccc2)c2ccccc2)CC1` [Cyclizine hydrochloride], the “growth AUC normalised to DMSO control” value was 0.987 (inactive).

The subject of a further experiment is Shigella flexneri. Described as above. As to conditions: 20 µM. In short, it runs like this: as §1
For the compound `Cc1ccc(S(=O)(=O)NC(=O)NN2CC3CCCC3C2)cc1` (stereo not given) [Gliclazide], the “growth AUC normalised to DMSO control” value is 1.04 (inactive).

For `O=c1[nH]cc(F)c(=O)[nH]1` [5-fluorouracil], the “growth AUC normalised to DMSO control” value was 0.745 (active). Still for that read-out and setting: the figure for `COC(=O)C1=C(C)NC(C)=C(C(=O)OC)C1c1ccccc1[N+](=O)[O-]` [Nifedipine] is 0.997 (inactive); for `COc1ccc(CN(CCN(C)C)c2ccccn2)cc1` [Pyrilamine maleate] it is 0.995 (inactive); for `Cc1c(Cl)cccc1Nc1ccccc1C(=O)O` [Tolfenamic acid] it is 0.961 (inactive). With `C[C@@](Cc1ccc(O)c(O)c1)(NN)C(=O)O` [Carbidopa], the “growth AUC normalised to DMSO control” value is 0.948 (inactive). As to `CCN(CC)CCCC(C)Nc1ccnc2cc(Cl)ccc12` (stereo not given) [Chloroquine diphosphate], the “growth AUC normalised to DMSO control” value was 0.982 (inactive). In the case of `c1ccc(-c2ccc(C(c3ccccc3)n3ccnc3)cc2)cc1` (stereo not given) [Bifonazole], the “growth AUC normalised to DMSO control” value is 1.04 (inactive). The same measure, in the same setting: then `C[C@H](CS)C(=O)N1CCC[C@H]1C(=O)O` [Captopril], with 1.03 (inactive). For `Nc1ccc(C(=O)NCC(=O)O)cc1` [Aminohippuric acid], the “growth AUC normalised to DMSO control” value was 0.989 (inactive). For the compound `CC(C(=O)O)c1ccc(N2Cc3ccccc3C2=O)cc1` (stereo not given) [Indoprofen], the “growth AUC normalised to DMSO control” value was 1.01 (inactive). The same measure, in the same setting: then `CO[C@@]1(NC(=O)Cc2cccs2)C(=O)N2C(C(=O)O)=C(COC(N)=O)CS[C@@H]21` [Cefoxitin sodium salt], with 0.0351 (active). Same read-out and setting: then `CN1CCN(CCCN2c3ccccc3Sc3ccc(C(F)(F)F)cc32)CC1` [Trifluoperazine dihydrochloride], with 1.04 (inactive).

Turning to `CN(C)CCOc1ccc(/C(=C(/CCCl)c2ccccc2)c2ccccc2)cc1` [Toremifene], the “growth AUC normalised to DMSO control” value is 1.05 (inactive). Regarding `O=C1Nc2ccc(Cl)cc2[C@@](C#CC2CC2)(C(F)(F)F)O1` [Efavirenz], the “growth AUC normalised to DMSO control” value is 1.01 (inactive). Turning to `CO[C@@H]1[C@@H](O[C@@H]2O[C@H](C)[C@@H](O[C@H]3C[C@@](C)(O)[C@@H](OC(=O)CC(C)C)[C@H](C)O3)[C@H](N(C)C)[C@H]2O)[C@@H](CC=O)C[C@@H](C)[C@@H](O)/C=C/C=C/C[C@@H](C)OC(=O)C[C@H]1OC(C)=O` [Josamycin], the “growth AUC normalised to DMSO control” value was 0.995 (inactive).

As to `O=C(NCCNCC(O)COc1ccc(O)cc1)N1CCOCC1` (stereo not given) [Xamoterol hemifumarate], the “growth AUC normalised to DMSO control” value was 0.945 (inactive). Same read-out and setting: the figure for `CCN(CC)CCCC(C)Nc1c2ccc(Cl)cc2nc2ccc(OC)cc12` (stereo not given) [Quinacrine dihydrochloride hydrate] is 0.933 (inactive); for `C[C@H]1C[C@H]2[C@@H]3CCC4=CC(=O)C=C[C@]4(C)[C@@]3(F)[C@@H](O)C[C@]2(C)[C@@]1(O)C(=O)CO` [Betamethasone] it is 0.957 (inactive). Still for that read-out and setting: the figure for `CCCCC(CC)CNC(=N)NC(=N)NCCCCCCNC(=N)NC(=N)NCC(CC)CCCC` (stereo not given) [Alexidine dihydrochloride] is 0.833 (active); for `COc1ccc(C(=O)NCc2cccnc2)cc1C(=O)NCc1cccnc1` [Picotamide monohydrate] it is 0.968 (inactive). Turning to `C[C@@H](c1ncncc1F)[C@](O)(Cn1cncn1)c1ccc(F)cc1F` [Voriconazole], the “growth AUC normalised to DMSO control” value was 0.959 (inactive).

With `NCC[C@H](O)C(=O)N[C@@H]1C[C@H](N)[C@@H](O[C@H]2O[C@H](CN)[C@@H](O)[C@H](O)[C@H]2O)[C@H](O)[C@H]1O[C@H]1O[C@H](CO)[C@@H](O)[C@H](N)[C@H]1O` [Amikacin hydrate], the “growth AUC normalised to DMSO control” value is 0.985 (inactive). On the same count and under the same terms, the figure for `CO[C@H]1/C=C/O[C@@]2(C)Oc3c(C)c(O)c4c(O)c(c(/C=N/N5CCN(C)CC5)c(O)c4c3C2=O)NC(=O)/C(C)=C\C=C\[C@H](C)[C@H](O)[C@@H](C)[C@@H](O)[C@@H](C)[C@H](OC(C)=O)[C@@H]1C` [Rifampicin] is 0.118 (active); for `CC(C)NCC(O)COc1cccc2[nH]ccc12` (stereo not given) [Pindolol] it is 1.04 (inactive); for `NCCCC[C@H](N[C@@H](CCc1ccccc1)C(=O)O)C(=O)N1CCC[C@H]1C(=O)O` [Lisinopril] it is 1.02 (inactive). As for `Cc1cccc(Nc2ccccc2C(=O)O)c1C` [Mefenamic acid], the “growth AUC normalised to DMSO control” value is 1.01 (inactive). Turning to `CN(C)CCC(c1ccccc1)c1ccccn1` (stereo not given) [Pheniramine maleate], the “growth AUC normalised to DMSO control” value was 1.04 (inactive). The same measure, in the same setting: the figure for `COc1cc(-c2ccc(=O)[nH]n2)ccc1OC(F)F` [Zardaverine] is 0.999 (inactive); for `CCOc1ccc2c(c1)C(C)=CC(C)(C)N2` [Ethoxyquin] it is 0.95 (inactive); for `CN1CCCCC1CCN1c2ccccc2Sc2ccc([S+](C)[O-])cc21` (stereo not given) [Mesoridazine besylate] it is 0.978 (inactive). Same read-out and setting: the figure for `CC(C)NCC(O)c1ccc(O)c(O)c1` (single isomer, unassigned; (-)) [(-) Isoproterenol hydrochloride] is 1.03 (inactive).

Take `CO/N=C(\C(=O)N[C@@H]1C(=O)N2C(C(=O)O)=C(C[N+]3(C)CCCC3)CS[C@H]12)c1csc(N)n1` [Cefepime hydrochloride]: the “growth AUC normalised to DMSO control” value is 0.0351 (active). `N=C(N)N1CCc2ccccc2C1` [Debrisoquin sulfate]: the “growth AUC normalised to DMSO control” value is 0.975 (inactive). For the compound `CC(=O)O[C@]1(C(C)=O)CC[C@H]2[C@@H]3C=C(C)C4=CC(=O)CC[C@]4(C)[C@H]3CC[C@@]21C` [Megestrol acetate], the “growth AUC normalised to DMSO control” value is 1.12 (inactive). Turning to `N=C(N=C(N)N)N1CCOCC1` [Moroxidine hydrochloride], the “growth AUC normalised to DMSO control” value was 1 (inactive).

Take `c1ccc2[nH]c(-c3cscn3)nc2c1` [Tiabendazole]: the “growth AUC normalised to DMSO control” value was 0.954 (inactive). `CN(C)[C@@H]1C(=O)C(C(N)=O)=C(O)[C@@]2(O)C(=O)C3=C(O)c4c(O)ccc(Cl)c4[C@@H](O)[C@H]3C[C@@H]12` [Demeclocycline hydrochloride]: the “growth AUC normalised to DMSO control” value is 0.0177 (active). As to `COc1c2occc2c(OC)c2c(=O)cc(C)oc12` [Khellin], the “growth AUC normalised to DMSO control” value is 1.05 (inactive).

As for `CN1CCN(C(c2ccccc2)c2ccccc2)CC1` [Cyclizine hydrochloride], the “growth AUC normalised to DMSO control” value is 1.01 (inactive).
